We go through 7 compounds from PubChem BioAssay (EPA / NIEHS).

By AC50 is commonly meant the concentration at which the activity in the assay is half-maximal.

Read-out in assay [1]: Cytochrome P450 3A4 (Homo sapiens) (UniProt P08684)
The assay can be described thus: CLD_CYP3A4_24hr: CellzDirect (CLD) Gene Expression Assay for xenobiotic metabolism (CYP3A4) at 24 hours (AID 2283689). In outline: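 Primary human hepatocytes from two donors dosed daily with fresh compound for two days, 0.2% DMSO vehicle. CYP3A4 mRNA at 24 hr by qNPA chemiluminescence; gain-of-signal fit versus DMSO, cytotoxicity flagged by morphology.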

Read-out in assay [2]: sulfotransferase (SULT2A), SULT2A1 (gene 6822)
Nature of the assay: CLD_SULT2A_24hr: CellzDirect (CLD) Gene Expression Assay for sulfotransferase (SULT2A) at 24 hours (AID 2283694).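 As to AC50: potency for increased SULT2A1 mRNA level as induction over DMSO baseline.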 In outline:
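Primary human hepatocytes from two donor preparations were dosed daily with fresh solutions, vehicle 0.2% DMSO. At 24 h, lysates went to quantitative nuclease protection (qNPA) with S1 digestion and chemiluminescent readout. Cytotoxicity was annotated from phase-contrast morphology.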

Read-out in assay [3]: ABC Transporter (ABCB1), ABCB1 (gene 5243)
The assay can be described thus: CLD_ABCB1_48hr: CellzDirect (CLD) Gene Expression Assay for ABC Transporter (ABCB1) at 48 hours (AID 2283695).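 As to AC50: potency for induction meaning increase of mRNA over DMSO vehicle.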 In outline: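 Primary human hepatocytes from two donor preparations dosed daily on two consecutive days with 0.2% DMSO vehicle. Harvest at 48 h. ABCB1 mRNA quantified by qNPA with chemiluminescence and fitted for gain of signal versus DMSO.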

Read-out in assay [4]: glucuronosyltransferase (UGT1A1), UGT1A1 (gene 54658)
The assay can be described thus: CLD_UGT1A1_24hr: CellzDirect (CLD) Gene Expression Assay for glucuronosyltransferase (UGT1A1) at 24 hours (AID 2283696). The gist of the method: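 Primary human hepatocytes from two donor preparations were dosed (0.2% DMSO vehicle) and harvested at 24 h; UGT1A1 mRNA induction was quantified by chemiluminescent qNPA, fitted as gain relative to DMSO.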

Read-out in assay [5]: Cytochrome P450 2C9 (Homo sapiens) (UniProt P11712)
Nature of the assay: CLD_CYP2C9_48hr: CellzDirect (CLD) Gene Expression Assay for xenobiotic metabolism (CYP2C9) at 48 hours (AID 2283701; active = hit-call score of the fitted dose curve at least 0.9, where 1 is the maximum; inactive = score below 0.9). In outline: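 Primary human hepatocytes (two donor preparations) dosed daily for two days with test chemicals, 0.2% DMSO vehicle; harvested at 48 h. mRNA induction quantified by qNPA chemiluminescence, fitted for gain of signal against DMSO baseline; cytotoxicity annotated from phase-contrast morphology.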

Read-out in assay [6]: Broad substrate specificity ATP-binding cassette transporter ABCG2 (Homo sapiens) (UniProt Q9UNQ0)
The assay can be described thus: CLD_ABCG2_48hr: CellzDirect (CLD) Gene Expression Assay for ABC Transporter (ABCG2) at 48 hours (AID 2283704).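 As to AC50: potency for induction of ABCG2 mRNA above the DMSO baseline.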 The gist of the method: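 Primary human hepatocytes from two donors, dosed daily for 2 days, 0.2% DMSO vehicle, several concentrations. ABCG2 mRNA at 48 h by qNPA chemiluminescence, gain fitted versus DMSO; cytotoxicity flagged by morphology.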

Read-out in assay [7]: xenobiotic metabolism (CYP1A1), CYP1A1 (gene 1543)
Nature of the assay: CLD_CYP1A1_48hr: CellzDirect (CLD) Gene Expression Assay for xenobiotic metabolism (CYP1A1) at 48 hours (AID 2283705). The gist of the method:
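Primary human hepatocytes from two donors dosed daily for two days at multiple concentrations, 0.2% DMSO vehicle; CYP1A1 mRNA induction at 48 h by qNPA chemiluminescence. Cytotoxicity noted by phase-contrast morphology.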

Read-out in assay [8]: organic anion transporter (SLCO1B1), SLCO1B1 (gene 10599)
The assay can be described thus: CLD_SLCO1B1_48hr: CellzDirect (CLD) Gene Expression Assay for organic anion transporter (SLCO1B1) at 48 hours (AID 2283707). In outline: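 Primary human hepatocytes from two donor preparations dosed daily for two days with multiple concentrations, 0.2% DMSO vehicle. SLCO1B1 mRNA at 48 h by quantitative nuclease protection assay, chemiluminescence; gain-of-signal fitted versus DMSO.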

Read-out in assay [9]: glucuronosyltransferase (UGT1A1), UGT1A1 (gene 54658)
The assay can be described thus: CLD_UGT1A1_48hr: CellzDirect (CLD) Gene Expression Assay for glucuronosyltransferase (UGT1A1) at 48 hours (AID 2283709).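 Also: actives increase expression relative to DMSO so potency refers to induction.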 In outline: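 Human primary hepatocytes dosed daily for two days (0.2% DMSO vehicle), harvested at 48 h. UGT1A1 mRNA induction measured by quantitative nuclease protection assay with chemiluminescence; gain of signal versus DMSO; cytotoxicity flagged from morphology.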

Read-out in assay [10]: sulfotransferase (SULT2A), SULT2A1 (gene 6822)
The assay can be described thus: CLD_SULT2A_48hr: CellzDirect (CLD) Gene Expression Assay for sulfotransferase (SULT2A) at 48 hours (AID 2283710).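 Also: hits raise SULT2A1 transcript above the 0.2% DMSO vehicle baseline.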 The gist of the method: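 Primary human hepatocytes (two donor preparations) dosed daily for two days with chemicals at multiple concentrations, vehicle 0.2% DMSO; SULT2A1 mRNA induction at 48 h by quantitative nuclease protection assay, chemiluminescent read-out, fitted for gain of signal versus DMSO.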

Assay [11] can be described thus: CEETOX_H295R_MTT_cell_viability: Viability Assessment in the CeeTox HT-H295R MTT Assay (AID 2283718; active = hit-call score of the fitted dose curve at least 0.9, where 1 is the maximum; inactive = score below 0.9;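 as to AC50: curve fitted both ways so AC50 may mark viability loss or gain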). The gist of the method: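 Human H295R adrenal cells, prestimulated 48 h with 10 uM forskolin, were exposed 48 h to chemicals in 0.1% DMSO. Viability was measured in the same wells by MTT (0.5 mg/ml, 4 h, 37 C), absorbance 570/650 nm, as percent of controls.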
The nature of assay [12]: Tanguay_ZF_120hpf_ActivityScore_legacy: (Legacy) Oregon State University Tanguay Lab 120 Hour Post-fertilization zebrafish Assay Score for Activity (AID 2283742).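 As to AC50: dechorionated Tropical 5D wild-type zebrafish embryos held singly per well; static exposure from 6 hpf until 120 hpf at 28 °C.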 In outline:
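Dechorionated Tropical 5D embryos, one per well from 6 hpf, statically exposed to 120 hpf at 28 °C in 0.64% DMSO. Mortality and malformations scored binary by brightfield microscopy; activity score combines 18 endpoints, fitted positively versus DMSO.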

Assay [13] concerns Thyroperoxidase (TPO), gene 445522. The assay can be described thus: CCTE_Simmons_GUA_TPO: CCTE's Guaiacol Assay for Thyroperoxidase (TPO) Inhibition, Simmons Lab (AID 2283750). The gist of the method: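 Porcine thyroid microsomes (25 ug) in 200mM potassium phosphate, preincubated 30 s at 37C with compound (8 concentrations, 5 nM–87.5 uM) and 35mM guaiacol; 1mM H2O2 starts reaction. Absorbance change at 450nm over first 80 s; loss of signal versus DMSO, three replicates.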

Assay [14] is described as follows: STM_H9_OrnithineISnorm_perc: Stemina devTOX quickPredict H9 human embryonic stem cell (hESC)-based Assay for Ornithine (ORN) Metabolite Biomarker, Normalized (AID 2283712; active = hit-call score of the fitted dose curve at least 0.9, where 1 is the maximum; inactive = score below 0.9;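 also: ornithine released into spent medium during last day measured by mass spectrometry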). The gist of the method: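 Undifferentiated H9 hESCs exposed 72 h with daily media and compound renewal; final 24-h conditioned medium analysed by UPLC-HRMS. Ornithine peak area normalised to spiked C13 standard and to median 0.1% DMSO control; viability by CellTiter-Fluor.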

A short description of assay [15]: STM_H9_CystineISnorm_perc: Stemina devTOX quickPredict H9 human embryonic stem cell (hESC)-based Assay for Cystine (CYSS) Metabolite Biomarker, Normalized (AID 2283713; active = hit-call score of the fitted dose curve at least 0.9, where 1 is the maximum; inactive = score below 0.9). The gist of the method: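 Undifferentiated H9 hESCs exposed 72 h, compound and media replaced every 24 h; final 24-h media analysed by UPLC-HRMS. Cystine normalized to C13 spike-in standard and median 0.1% DMSO control.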

Read-out in assay [16]: alkyl and aryl transferase (GSTA2), GSTA2 (gene 2939)
Nature of the assay: CLD_GSTA2_24hr: CellzDirect (CLD) Gene Expression Assay for alkyl and aryl transferase (GSTA2) at 24 hours (AID 2283693). In outline: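 Primary human hepatocytes (two donor preparations) dosed daily for two days with chemicals at multiple concentrations (vehicle 0.2% DMSO); GSTA2 mRNA at 24 h measured by qNPA chemiluminescence, gain-of-signal versus DMSO.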

Assay [17] is described as follows: STM_H9_OrnCyssISnorm_ratio: Stemina devTOX quickPredict H9 human embryonic stem cell (hESC)-based Assay for Ornithine (ORN):Cystine (CYSS) Ratio (AID 2283714). In outline:
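Undifferentiated H9 hESCs exposed 72 h, media and compound replaced every 24 h; final 24-h conditioned media deproteinized and analysed by UPLC-HRMS against C13 spike-ins. Value is the internal-standard-normalized ORN/CYSS ratio versus 0.1% DMSO.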

The structures appear in SMILES notation. Values joined by “and” are separate entries in the source; they are usually repeats but may differ in a detail not shown here. Equal values may be shown once. Records with an inconclusive call do not appear. A structure can be active in one record and inactive in another. Active and inactive are the calls of the source. The calls were made as follows, unless noted: active = hit-call score of the fitted dose curve at least 0.9, where 1 is the maximum; inconclusive = response in the unintended direction; inactive = score below 0.9.

Chain of Cytochrome P450 3A4 (Homo sapiens) (P08684 whole entry, looked up): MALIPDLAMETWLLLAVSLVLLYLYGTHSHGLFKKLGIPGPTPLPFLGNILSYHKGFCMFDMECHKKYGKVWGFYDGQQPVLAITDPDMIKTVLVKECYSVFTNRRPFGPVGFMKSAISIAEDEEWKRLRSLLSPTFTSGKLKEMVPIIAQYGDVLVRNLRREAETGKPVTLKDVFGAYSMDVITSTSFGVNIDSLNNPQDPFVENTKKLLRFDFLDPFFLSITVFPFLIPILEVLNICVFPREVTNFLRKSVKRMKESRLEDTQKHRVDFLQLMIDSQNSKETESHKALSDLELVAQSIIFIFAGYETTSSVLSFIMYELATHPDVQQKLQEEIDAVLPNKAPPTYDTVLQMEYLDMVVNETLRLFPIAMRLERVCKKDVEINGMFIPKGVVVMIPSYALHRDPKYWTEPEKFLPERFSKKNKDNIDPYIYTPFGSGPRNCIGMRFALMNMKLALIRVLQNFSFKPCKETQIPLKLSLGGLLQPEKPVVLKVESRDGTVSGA
Chain of Broad substrate specificity ATP-binding cassette transporter ABCG2 (Homo sapiens) (Q9UNQ0 whole entry, looked up): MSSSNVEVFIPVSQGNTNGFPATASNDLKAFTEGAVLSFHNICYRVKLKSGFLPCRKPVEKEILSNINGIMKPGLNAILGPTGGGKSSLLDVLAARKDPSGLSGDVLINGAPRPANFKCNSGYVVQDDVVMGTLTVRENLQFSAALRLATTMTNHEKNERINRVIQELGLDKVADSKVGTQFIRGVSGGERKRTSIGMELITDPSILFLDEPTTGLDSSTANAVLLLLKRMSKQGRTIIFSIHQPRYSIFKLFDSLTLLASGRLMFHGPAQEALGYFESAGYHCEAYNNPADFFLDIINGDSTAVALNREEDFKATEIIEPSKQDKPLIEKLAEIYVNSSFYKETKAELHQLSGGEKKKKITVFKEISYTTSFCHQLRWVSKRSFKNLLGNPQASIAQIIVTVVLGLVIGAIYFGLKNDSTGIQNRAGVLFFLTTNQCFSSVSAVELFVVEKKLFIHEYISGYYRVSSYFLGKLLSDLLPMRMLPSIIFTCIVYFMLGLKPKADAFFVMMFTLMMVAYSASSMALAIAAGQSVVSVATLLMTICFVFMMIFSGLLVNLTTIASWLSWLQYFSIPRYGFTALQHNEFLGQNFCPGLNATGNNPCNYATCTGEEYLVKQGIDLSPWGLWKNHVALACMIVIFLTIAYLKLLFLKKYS

Take `COP(=S)(OC)Oc1ccc([N+](=O)[O-])cc1`: the compound was called inactive in assay [1], in assay [2], in [3], in assay [4], in assay [5] and in assay [6]. Besides, the call in [8], in [10], in assay [11], in [12] and in assay [13] was inactive. Besides, the concentration at half-maximal activity (AC50) in assay [7] is 12.2 µM (active); in [9] it was 6.74 µM (active).

As to `O=C(O)C(F)(F)C(F)(F)C(F)(F)C(F)(F)C(F)(F)C(F)(F)C(F)(F)F`, the concentration at half-maximal activity (AC50) in [1] is 20 µM (active); in [7], 0.0776 µM (active). The result in assay [2], in [3], in assay [4], in assay [6], in assay [8] and in [9] was inactive. For the same compound, the call in assay [10], in assay [14], in assay [15] and in assay [12] was inactive.

Turning to `CCOc1nc(NC)nc(NC(=O)NS(=O)(=O)c2ccccc2C(=O)OC)n1`, the call in [1], in assay [3], in assay [4], in assay [5], in [6] and in [8] was inactive. For the same compound, the compound was classed as inactive in assay [9]. Also, the concentration at half-maximal activity (AC50) in assay [7] was 20 µM (active).

For the compound `CC(C)(C)C(O)C(Oc1ccc(Cl)cc1)n1cncn1` (centres undefined), the compound was classed as inactive in assay [16], in [2], in [3], in assay [5], in assay [6] and in assay [14]. For the same compound, in assay [11], the call was inactive. Further, the concentration at half-maximal activity (AC50) is 6.66 µM (active) in assay [4]; 5.32 µM (active) in [7]; 2.43 µM (active) in assay [9]; 7.18 µM (active) in assay [10]; 20.4 µM (active) in [15]; 28.3 µM (active) in assay [17]. The AC50 in assay [12] is 26.3 µM (active) and 43 µM (active) and 47 µM (active).

Consider `CC[C@H](C)[C@H]1O[C@]2(C=C[C@@H]1C)C[C@@H]1C[C@@H](C/C=C(\C)[C@@H](O[C@H]3C[C@H](OC)[C@@H](O[C@H]4C[C@H](OC)[C@@H](O)[C@H](C)O4)[C@H](C)O3)[C@@H](C)/C=C/C=C3\CO[C@@H]4[C@H](O)C(C)=C[C@@H](C(=O)O1)[C@]34O)O2` (tested in a mixture with another compound), for which the call in assay [16], in [7] and in [11] was inactive. Further, the AC50 was 12.3 µM (active) in assay [2], 1.01 µM (active) in assay [3], 3.14 µM (active) in [6] and 8.55 µM (active) in assay [12].

For `CCCN(CCOc1c(Cl)cc(Cl)cc1Cl)C(=O)n1ccnc1`, the concentration at half-maximal activity (AC50) in assay [1] is 0.57 µM (active); in assay [3], 20 µM (active); in assay [6], 35.4 µM (active); in assay [7], 0.458 µM (active); in [11], 50 µM (active). Also, the call in assay [11] and in assay [12] was inactive.

On to `ClC1C(Cl)C(Cl)C(Cl)C(Cl)C1Cl` (centres undefined), for which the compound was classed as inactive in [2], in assay [3], in [4], in assay [5], in assay [6] and in [9]. The compound was classed as inactive in [11] and in assay [12].
